Reference: PubChem BioAssay

Assay: COS7 lysate on small-molecule microarray, probe aHis, 635 nm (AID 1123);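 further: z-score combines 667nm fluorescence intensity with signal-to-noise per printed compound spot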
Conditions: COS7 cell lysate, fluorescence, higher = more signal
For `COC(=O)[C@@]1(Cc2ccc(OC)cc2)[C@H]2c3cc(C(=O)N4CCCC4)n(Cc4ccsc4Br)c3C[C@H]2CN1C(=O)c1ccccc1`, the composite z-score was 2.83. Work on `CCOC(=O)C[C@H]1[C@H](OC(=O)Cc2ccc3c(c2)OCO3)[C@@H](NC(=O)c2ccc(-c3ccccc3)cc2)c2cc(OCCCO)ccc2N1C(=O)c1ccc2ccccc2n1` yielded a composite z-score of 0.1. Work on `COC(=O)[C@@]1(Cc2ccc(F)cc2)[C@H]2c3cc(C(=O)N(C)C)n(CC4CC4)c3C[C@H]2CN1C(=O)c1ccccc1` yielded a composite z-score of 3.27. Compound `CCCCC(=C=CC[C@@H](O)c1ccccc1OCCO)CCO` has a composite z-score of 1.1. Compound `COc1ccc([Si](C)(C)[C@@H]2[C@@H](CCO)O[C@]3(C(=O)N(Cc4ccc(N5C(=O)COc6ccccc65)cc4)c4ccccc43)[C@H]2C)cc1` has a composite z-score of 1.55. Work on `CC1CC/C=C\[C@H]2OC34C=CCN(Cn5nnc6ccccc65)C(=O)[C@H]3N(C(CO)C(C)C)C(=O)[C@@H]4C2C(=O)O1` (stereo partly specified) yielded a composite z-score of 2.23. Compound `CCCCN1CC=CC23O[C@@H]4/C=C\CCC(C)OC(=O)C4[C@H]2C(=O)N(CCCCCO)[C@@H]3C1=O` (stereo partly specified) has a composite z-score of -0.427. `O=C1C[C@]2(c3ccc([N+](=O)[O-])cc3)C(=O)N(CCN3CCOCC3)c3cc(CO)ccc3[C@H]2N1C1CCCCC1` gave a composite z-score of 0.294. `O=C(O)[C@@]1(CCS(=O)(=O)c2ccccc2)COC(c2ccc(OCCCO)cc2)=N1` showed a composite z-score of 1.63. Compound `COc1ccc(C(O)C2C=CC3C(=O)N(c4ccccc4)C(=O)C3N2Nc2ccc(C(C)C)cc2)cc1OCc1ccccc1` (stereo unspecified) has a composite z-score of 1.78. `CC(C)C(=C=CC[C@@H](O)c1ccccc1OCCO)CCO` gave a composite z-score of -0.501. Compound `CN(C)C(=O)[C@]1(Cc2ccccc2CN=[N+]=[N-])N=C(c2ccc(OCCCO)cc2)O[C@@H]1c1ccccc1CN=[N+]=[N-]` has a composite z-score of 2.72. With `COc1ccc(C(=O)Nc2cccc(CN3C(=O)[C@]4(O[C@H](CCO)[C@@H]([Si](C)(C)c5ccc(OC)cc5)[C@@H]4C)c4ccccc43)c2)cc1` the composite z-score was 0.787. Compound `CCCCCC1=C2CNC(CCC)(C(=O)OC)C=C2C(C)C1=O` (stereo unspecified) has a composite z-score of 1.61. Work on `CCOC(=O)C[C@H]1[C@H](OC(=O)c2cc3ccccc3oc2=O)[C@@H](NC(=O)Cc2ccc(OC)cc2)c2cc(OCCCO)ccc2N1C(=O)c1ccccc1` yielded a composite z-score of 0.386. For `COc1ccc([C@H]2C[C@H]3C(Br)=C[C@@H]2C(=O)[C@]32CO2)cc1`, the composite z-score was -0.442. `CCOC(=O)C1=CCC(c2ccccc2)N(S(=O)(=O)CC[Si](C)(C)C)C1` (stereo unspecified) showed a composite z-score of -0.177. For `O=C1NCC(=O)N2[C@@H]1C[C@@H](C(=O)O)[C@H]2c1cccc(OCCO)c1`, the composite z-score was 5.25. In the case of `COCCOC(=O)N1C(=O)[C@@]2(c3cc(C#CC4=CCCCC4)ccc31)[C@H](C(=O)N1CCc3cc(OC)c(OC)cc3C1)[C@H]1C(=O)O[C@H](c3ccccc3)[C@H](c3ccccc3)N1[C@@H]2c1ccc(OCCO)cc1`, the composite z-score is reported as 1. Work on `O=C(NCC(F)(F)F)[C@@H]1c2ccccc2C(=O)N(C2CCCCC2)[C@H]1c1ccc(CO)cc1` yielded a composite z-score of -0.0286. `CC(C)OC(=O)C=C1C[C@@H](c2ccccc2C(F)(F)F)O[C@@H](c2ccccc2C(F)(F)F)O1` showed a composite z-score of 0.387. With `COc1ccc([Si](C)(C)[C@H]2[C@H](CC(=O)N3Cc4ccccc4C[C@H]3CO)O[C@@]3(C(=O)N(Cc4ccc(N5CCC5=O)cc4)c4ccccc43)[C@@H]2C)cc1` the composite z-score was 1.51. Work on `C=CCC(OC(C)=O)[C@@H]1[C@@H](N(Cc2cccc3ccccc23)C(=O)c2ccc(-c3ccccc3)cc2)c2cc(OCCCO)ccc2N1C(=O)Cc1ccc(OC)cc1` (stereo partly specified) yielded a composite z-score of 0.0863. Work on `COc1ccc(CCNC(=O)[C@@H]2c3ccccc3C(=O)N(C3Cc4ccccc4C3)[C@H]2c2ccc(CO)cc2)cc1` yielded a composite z-score of 2.21. With `C=CCNC(=O)[C@H]1[C@@H]2C(=O)O[C@@H](c3ccccc3)[C@@H](c3ccccc3)N2[C@@H](c2ccc(O)cc2)[C@]12C(=O)N(C(=O)OCCOC)c1ccc(C#CCNC(N)=O)cc12` the composite z-score was 0.275. Compound `C=CCC(OC(C)=O)[C@@H]1[C@@H](N(Cc2ccc(-c3cccc(C(F)(F)F)c3)o2)C(=O)Cc2ccc(F)cc2)c2cc(OCCCO)ccc2N1C(=O)Cc1ccc(OC)cc1` (stereo partly specified) has a composite z-score of -1. For `Cc1ccc(S[C@]2(C(=O)NCC(F)(F)F)CC(=O)N(C(C)C)[C@@H]2c2ccc(CO)cc2I)cc1`, the composite z-score was 0.506. For `O=C1NC(=O)C2C1C=CC(C(O)c1ccccc1)N2Nc1ccc(Cl)cc1Cl` (stereo unspecified), the composite z-score was 3.18. For `COc1ccc([Si](C)(C)[C@H]2[C@H](CCO)O[C@@]3(C(=O)N(C)c4c(Br)cc(C)cc43)[C@@H]2C)cc1`, the composite z-score was 1. `CN1C(=O)C2C=CC(C(O)c3ccc(-c4ccccc4)s3)N(N(c3ccccc3)c3ccccc3)C2C1=O` (stereo unspecified) showed a composite z-score of 1.69. `COc1ccc(CCNC(=O)[C@@]2(Sc3ccc(C)cc3)CC(=O)N(C3CCCCC3)[C@@H]2c2ccc(CO)cc2I)cc1` showed a composite z-score of 1.58. `C=CCNC(=O)[C@H]1[C@@H]2C(=O)O[C@@H](c3ccccc3)[C@@H](c3ccccc3)N2[C@@H](c2ccccc2OCCO)[C@]12C(=O)Nc1ccc(C#CC3=CCCCC3)cc12` gave a composite z-score of 1.19. Work on `C[N+](C)(C)CCCC[C@@H]1NC(=O)[C@@H]2C[C@H](C(=O)NCCCCCN)[C@H](c3cccc(OCCO)c3)N2C1=O` yielded a composite z-score of 2.08. For `C=C/C=C/[C@H]1C(=C)CN([C@@H](Cc2ccccc2)C(=O)OC)[C@@H]1[C@H](O)Cc1ccccc1`, the composite z-score was 0.25. For `CN1C(=O)C2C=CC(C(O)c3ccc(I)cc3)N(N3CCCCC3)C2C1=O` (stereo unspecified), the composite z-score was 2.85. Work on `O=C1[C@H]2C=C(Br)[C@H](C[C@@H]2c2ccccc2)[C@@]12CO2` yielded a composite z-score of -0.0697.
